Key:
Assay in all cases: DAPPL (digital affinity profiling via proximity ligation, sequencing); 10 mM Tris-HCl pH 7.5, 50 mM NaCl, 1 mM DTT, 4% glycerol, room temperature, 30 min; GST-TFs on glutathione beads, 16-mer random dsDNA library, 0.1% formaldehyde crosslink after washing; high values mean tight binding
FEV = biological target: T1, FEV (Homo sapiens, UniProt Q99581 1-238); details: protein: recombinant; tags: N-terminal GST; dsDNA, one strand shown
T1 sequence: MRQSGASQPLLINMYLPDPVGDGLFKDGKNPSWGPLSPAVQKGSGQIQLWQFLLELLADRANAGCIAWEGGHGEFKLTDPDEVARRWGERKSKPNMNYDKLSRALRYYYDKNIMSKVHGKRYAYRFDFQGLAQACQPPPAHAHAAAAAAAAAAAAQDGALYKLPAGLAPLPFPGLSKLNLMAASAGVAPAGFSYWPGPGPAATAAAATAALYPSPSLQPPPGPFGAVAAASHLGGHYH
Method in brief: (§1)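 After expression in yeast as GST fusions, human transcription factors were bound to glutathione beads, DNA-barcoded and mixed with a tag-only sample. The pools were incubated with 200 nmole of a 16-mer random double-stranded DNA library in Tris/NaCl/DTT/glycerol buffer (30 min, room temperature), washed and crosslinked with 0.1% formaldehyde. Proximity ligation with BsaI/T4 ligase ran for 1 h at 37 °C, before PCR amplification and sequencing on an Illumina NextSeq500. Binding signal is a hexamer's read frequency for a factor divided by its frequency for the tag-only sample.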

ETV5 = ETV5 (Homo sapiens, UniProt P41161 1-510); details: protein: recombinant; tags: N-terminal GST; dsDNA, one strand shown
Method in brief: as §1

HSF1 = HSF1 (Homo sapiens, UniProt Q00613 1-529); details: protein: recombinant; tags: N-terminal GST; chain copies: 3; dsDNA, one strand shown
Method in brief: as §1

SPIC = biological target: T2, SPIC (Homo sapiens, UniProt Q8N5J4 1-248); details: protein: recombinant; tags: N-terminal GST; dsDNA, one strand shown
T2 sequence: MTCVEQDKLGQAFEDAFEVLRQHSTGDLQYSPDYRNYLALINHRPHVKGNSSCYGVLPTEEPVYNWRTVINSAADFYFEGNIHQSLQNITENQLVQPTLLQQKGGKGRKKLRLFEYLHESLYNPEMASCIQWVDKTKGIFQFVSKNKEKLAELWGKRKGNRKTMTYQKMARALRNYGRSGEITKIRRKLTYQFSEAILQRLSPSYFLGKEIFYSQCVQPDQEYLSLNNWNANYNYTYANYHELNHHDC
Method in brief: as §1

ELF4 = ELF4 (Homo sapiens, UniProt Q99607 1-663); details: protein: recombinant; tags: N-terminal GST; dsDNA, one strand shown
Method in brief: as §1

ELK4 = biological target: T3, ELK4 (Homo sapiens, UniProt P28324-2 1-405); details: protein: recombinant; tags: N-terminal GST; dsDNA, one strand shown
T3 sequence: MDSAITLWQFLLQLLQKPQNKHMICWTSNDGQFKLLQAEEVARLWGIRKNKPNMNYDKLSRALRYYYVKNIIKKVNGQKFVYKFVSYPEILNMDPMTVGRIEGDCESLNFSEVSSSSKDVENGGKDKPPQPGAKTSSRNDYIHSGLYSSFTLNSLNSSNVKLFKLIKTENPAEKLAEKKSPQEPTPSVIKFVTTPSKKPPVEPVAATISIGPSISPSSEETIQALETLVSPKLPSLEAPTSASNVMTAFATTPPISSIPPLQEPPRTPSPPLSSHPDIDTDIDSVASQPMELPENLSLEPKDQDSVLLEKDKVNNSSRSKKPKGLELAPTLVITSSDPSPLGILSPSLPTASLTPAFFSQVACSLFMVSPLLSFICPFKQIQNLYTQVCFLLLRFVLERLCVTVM
Method in brief: as §1

ETV2 = biological target: T4, ETV2 (Homo sapiens, UniProt O00321 1-342); details: protein: recombinant; tags: N-terminal GST; dsDNA, one strand shown
T4 sequence: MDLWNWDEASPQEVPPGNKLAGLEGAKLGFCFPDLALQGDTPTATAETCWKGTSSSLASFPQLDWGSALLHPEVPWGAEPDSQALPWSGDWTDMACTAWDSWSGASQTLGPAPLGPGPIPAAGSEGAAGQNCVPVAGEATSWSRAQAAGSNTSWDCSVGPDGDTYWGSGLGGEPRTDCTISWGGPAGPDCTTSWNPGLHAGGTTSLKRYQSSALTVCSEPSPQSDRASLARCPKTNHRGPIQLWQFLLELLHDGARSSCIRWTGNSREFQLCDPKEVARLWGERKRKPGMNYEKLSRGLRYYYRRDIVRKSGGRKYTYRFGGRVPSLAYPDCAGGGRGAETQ
Method in brief: as §1

ELF3 = biological target: T5, ELF3 (Homo sapiens, UniProt P78545 1-371); details: protein: recombinant; tags: N-terminal GST; dsDNA, one strand shown
T5 sequence: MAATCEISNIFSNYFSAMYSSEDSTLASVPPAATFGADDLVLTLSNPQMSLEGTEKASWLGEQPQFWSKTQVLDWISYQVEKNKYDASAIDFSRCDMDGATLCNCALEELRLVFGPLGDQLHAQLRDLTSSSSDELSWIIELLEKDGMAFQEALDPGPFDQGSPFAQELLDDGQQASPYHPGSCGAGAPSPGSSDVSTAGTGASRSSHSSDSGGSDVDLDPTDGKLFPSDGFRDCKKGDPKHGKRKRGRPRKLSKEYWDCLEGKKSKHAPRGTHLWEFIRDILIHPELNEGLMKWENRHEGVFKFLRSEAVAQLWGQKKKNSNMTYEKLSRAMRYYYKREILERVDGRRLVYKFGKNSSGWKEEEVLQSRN
Method in brief: as §1

CRX = CRX (Homo sapiens, UniProt O43186 1-299); details: protein: recombinant; tags: N-terminal GST; dsDNA, one strand shown
Method in brief: as §1

ETV1 = ETV1 (Homo sapiens, UniProt P50549 1-477); details: protein: recombinant; tags: N-terminal GST; dsDNA, one strand shown
Method in brief: as §1

Sequence of ETV5 (P41161 whole entry): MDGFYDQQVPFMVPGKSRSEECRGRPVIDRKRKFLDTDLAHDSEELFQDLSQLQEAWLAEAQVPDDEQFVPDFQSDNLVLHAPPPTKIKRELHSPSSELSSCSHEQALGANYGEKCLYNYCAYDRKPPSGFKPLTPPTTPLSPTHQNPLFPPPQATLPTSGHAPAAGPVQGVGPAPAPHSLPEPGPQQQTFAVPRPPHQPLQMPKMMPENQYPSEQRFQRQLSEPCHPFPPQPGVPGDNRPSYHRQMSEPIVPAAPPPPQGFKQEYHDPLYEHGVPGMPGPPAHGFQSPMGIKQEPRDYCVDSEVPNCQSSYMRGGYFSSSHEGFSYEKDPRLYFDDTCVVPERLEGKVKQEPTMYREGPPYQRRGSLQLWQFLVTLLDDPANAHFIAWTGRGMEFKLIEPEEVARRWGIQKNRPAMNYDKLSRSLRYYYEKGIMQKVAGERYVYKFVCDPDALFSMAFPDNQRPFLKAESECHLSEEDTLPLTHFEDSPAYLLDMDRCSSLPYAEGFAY
Sequence of HSF1 (Q00613 whole entry): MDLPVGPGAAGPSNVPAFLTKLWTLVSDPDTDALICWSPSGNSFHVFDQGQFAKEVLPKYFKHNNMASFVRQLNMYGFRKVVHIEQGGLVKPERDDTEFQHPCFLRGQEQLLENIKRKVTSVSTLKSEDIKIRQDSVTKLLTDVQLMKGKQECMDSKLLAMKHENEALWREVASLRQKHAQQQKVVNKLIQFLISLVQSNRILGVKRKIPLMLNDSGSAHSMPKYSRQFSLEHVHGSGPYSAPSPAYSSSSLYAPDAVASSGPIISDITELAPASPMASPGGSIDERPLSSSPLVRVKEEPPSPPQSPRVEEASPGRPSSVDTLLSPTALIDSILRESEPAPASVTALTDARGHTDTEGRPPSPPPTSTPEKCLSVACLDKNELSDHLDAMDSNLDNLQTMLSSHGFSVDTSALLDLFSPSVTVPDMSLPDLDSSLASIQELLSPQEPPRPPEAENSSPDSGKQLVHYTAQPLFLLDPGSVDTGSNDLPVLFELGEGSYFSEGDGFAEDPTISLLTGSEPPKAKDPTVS
Sequence of ELF4 (Q99607 whole entry): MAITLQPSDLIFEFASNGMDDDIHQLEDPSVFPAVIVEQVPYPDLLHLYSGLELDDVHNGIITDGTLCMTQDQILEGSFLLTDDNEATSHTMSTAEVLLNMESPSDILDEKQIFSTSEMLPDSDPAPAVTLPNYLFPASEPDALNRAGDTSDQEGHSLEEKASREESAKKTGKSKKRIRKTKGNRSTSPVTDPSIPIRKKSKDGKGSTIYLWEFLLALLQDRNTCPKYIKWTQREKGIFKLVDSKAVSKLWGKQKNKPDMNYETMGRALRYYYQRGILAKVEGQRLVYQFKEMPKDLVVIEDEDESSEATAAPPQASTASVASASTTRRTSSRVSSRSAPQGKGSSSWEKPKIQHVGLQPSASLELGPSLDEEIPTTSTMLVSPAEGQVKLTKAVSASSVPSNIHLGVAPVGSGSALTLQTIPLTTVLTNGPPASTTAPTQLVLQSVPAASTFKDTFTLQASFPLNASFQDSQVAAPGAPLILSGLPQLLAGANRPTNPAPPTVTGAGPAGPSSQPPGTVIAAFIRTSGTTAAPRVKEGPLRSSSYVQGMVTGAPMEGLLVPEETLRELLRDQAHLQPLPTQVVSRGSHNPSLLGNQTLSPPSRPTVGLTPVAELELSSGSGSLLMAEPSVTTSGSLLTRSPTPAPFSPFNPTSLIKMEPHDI
Sequence of ETV1 (P50549 whole entry): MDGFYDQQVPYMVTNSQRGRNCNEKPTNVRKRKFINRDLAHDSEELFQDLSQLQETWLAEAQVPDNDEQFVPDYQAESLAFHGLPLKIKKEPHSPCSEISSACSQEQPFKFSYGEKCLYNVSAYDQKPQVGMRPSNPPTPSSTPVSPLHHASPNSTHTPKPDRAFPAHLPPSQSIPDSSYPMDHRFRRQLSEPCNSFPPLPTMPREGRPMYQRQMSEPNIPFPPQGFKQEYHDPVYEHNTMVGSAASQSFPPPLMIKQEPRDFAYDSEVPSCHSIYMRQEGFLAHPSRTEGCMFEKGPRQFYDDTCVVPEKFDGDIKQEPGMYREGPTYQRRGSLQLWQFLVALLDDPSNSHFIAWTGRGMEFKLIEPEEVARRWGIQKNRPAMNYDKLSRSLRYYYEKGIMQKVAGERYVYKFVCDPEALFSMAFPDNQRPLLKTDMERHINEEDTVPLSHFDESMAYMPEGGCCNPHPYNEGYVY
Sequence of CRX (O43186 whole entry): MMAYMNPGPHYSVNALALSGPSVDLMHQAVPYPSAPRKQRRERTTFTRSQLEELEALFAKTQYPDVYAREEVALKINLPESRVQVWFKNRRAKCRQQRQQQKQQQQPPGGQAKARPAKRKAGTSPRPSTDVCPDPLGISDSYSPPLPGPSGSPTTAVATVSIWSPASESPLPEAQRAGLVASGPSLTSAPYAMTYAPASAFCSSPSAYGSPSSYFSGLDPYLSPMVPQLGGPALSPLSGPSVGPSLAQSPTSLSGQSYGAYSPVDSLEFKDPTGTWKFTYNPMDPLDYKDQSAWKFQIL

Sequence	binding signal (FEV)	binding signal (ETV5)	binding signal (HSF1)	binding signal (SPIC)	binding signal (ELF4)	binding signal (ELK4)	binding signal (ETV2)	binding signal (ELF3)	binding signal (CRX)	binding signal (ETV1)
AATTTC	1.93 fold enrichment (6-mer frequency, TF over GST control)	1.8 fold enrichment (6-mer frequency, TF over GST control)	1.89 fold enrichment (6-mer frequency, TF over GST control)	1.59 fold enrichment (6-mer frequency, TF over GST control)	1.61 fold enrichment (6-mer frequency, TF over GST control)	1.6 fold enrichment (6-mer frequency, TF over GST control)	1.88 fold enrichment (6-mer frequency, TF over GST control)	1.75 fold enrichment (6-mer frequency, TF over GST control)	1.49 fold enrichment (6-mer frequency, TF over GST control)	1.79 fold enrichment (6-mer frequency, TF over GST control)
TAAATG	1.18 fold enrichment (6-mer frequency, TF over GST control)	1.38 fold enrichment (6-mer frequency, TF over GST control)	1.37 fold enrichment (6-mer frequency, TF over GST control)	1.46 fold enrichment (6-mer frequency, TF over GST control)	1.25 fold enrichment (6-mer frequency, TF over GST control)	1.39 fold enrichment (6-mer frequency, TF over GST control)	1.31 fold enrichment (6-mer frequency, TF over GST control)	1.34 fold enrichment (6-mer frequency, TF over GST control)	1.69 fold enrichment (6-mer frequency, TF over GST control)	1.37 fold enrichment (6-mer frequency, TF over GST control)
AAAATC	1.19 fold enrichment (6-mer frequency, TF over GST control)	1.19 fold enrichment (6-mer frequency, TF over GST control)	1.51 fold enrichment (6-mer frequency, TF over GST control)	1.07 fold enrichment (6-mer frequency, TF over GST control)	1.23 fold enrichment (6-mer frequency, TF over GST control)	1.05 fold enrichment (6-mer frequency, TF over GST control)	1.28 fold enrichment (6-mer frequency, TF over GST control)	1.11 fold enrichment (6-mer frequency, TF over GST control)	1.62 fold enrichment (6-mer frequency, TF over GST control)	1.12 fold enrichment (6-mer frequency, TF over GST control)
CAAAAA	1.2 fold enrichment (6-mer frequency, TF over GST control)	1.15 fold enrichment (6-mer frequency, TF over GST control)	1.08 fold enrichment (6-mer frequency, TF over GST control)	1.01 fold enrichment (6-mer frequency, TF over GST control)	1.18 fold enrichment (6-mer frequency, TF over GST control)	1.13 fold enrichment (6-mer frequency, TF over GST control)	1.17 fold enrichment (6-mer frequency, TF over GST control)	1.12 fold enrichment (6-mer frequency, TF over GST control)	1.02 fold enrichment (6-mer frequency, TF over GST control)	1.22 fold enrichment (6-mer frequency, TF over GST control)
TTACCT	1.26 fold enrichment (6-mer frequency, TF over GST control)	1.35 fold enrichment (6-mer frequency, TF over GST control)	1.45 fold enrichment (6-mer frequency, TF over GST control)	1.01 fold enrichment (6-mer frequency, TF over GST control)	1.21 fold enrichment (6-mer frequency, TF over GST control)	1.32 fold enrichment (6-mer frequency, TF over GST control)	1.32 fold enrichment (6-mer frequency, TF over GST control)	1.2 fold enrichment (6-mer frequency, TF over GST control)	2.09 fold enrichment (6-mer frequency, TF over GST control)	1.32 fold enrichment (6-mer frequency, TF over GST control)
TAACGC	1.19 fold enrichment (6-mer frequency, TF over GST control)	1.22 fold enrichment (6-mer frequency, TF over GST control)	1.28 fold enrichment (6-mer frequency, TF over GST control)	1.05 fold enrichment (6-mer frequency, TF over GST control)	1.15 fold enrichment (6-mer frequency, TF over GST control)	1.17 fold enrichment (6-mer frequency, TF over GST control)	1.13 fold enrichment (6-mer frequency, TF over GST control)	1.17 fold enrichment (6-mer frequency, TF over GST control)	1.63 fold enrichment (6-mer frequency, TF over GST control)	1.12 fold enrichment (6-mer frequency, TF over GST control)
CTAGAT	1.13 fold enrichment (6-mer frequency, TF over GST control)	1.19 fold enrichment (6-mer frequency, TF over GST control)	2.7 fold enrichment (6-mer frequency, TF over GST control)	1.16 fold enrichment (6-mer frequency, TF over GST control)	1.16 fold enrichment (6-mer frequency, TF over GST control)	1.17 fold enrichment (6-mer frequency, TF over GST control)	1.17 fold enrichment (6-mer frequency, TF over GST control)	1.15 fold enrichment (6-mer frequency, TF over GST control)	1.83 fold enrichment (6-mer frequency, TF over GST control)	1.17 fold enrichment (6-mer frequency, TF over GST control)
GATATA	1.08 fold enrichment (6-mer frequency, TF over GST control)	1.13 fold enrichment (6-mer frequency, TF over GST control)	1.09 fold enrichment (6-mer frequency, TF over GST control)	1.13 fold enrichment (6-mer frequency, TF over GST control)	1.06 fold enrichment (6-mer frequency, TF over GST control)	1.18 fold enrichment (6-mer frequency, TF over GST control)	1.19 fold enrichment (6-mer frequency, TF over GST control)	1.33 fold enrichment (6-mer frequency, TF over GST control)	1.19 fold enrichment (6-mer frequency, TF over GST control)	1.08 fold enrichment (6-mer frequency, TF over GST control)

From article PMC7862700, “An all-to-all approach to the identification of sequence-specific readers for epigenetic DNA modifications on cytosine”
